Reference: PubChem BioAssay (EPA / NIEHS)
Where “and” joins values, the source holds several entries; their conditions need not be identical. Identical values can stand only once. A structure can be active in one record and inactive in another. Calls of active or inactive are those of the source. Rule for the calls: active = hit-call score of the fitted dose curve at least 0.9, where 1 is the maximum; inactive = score below 0.9.

Read-out: Tumor necrosis factor (Homo sapiens) (UniProt P01375)
Test: BSK_BT_xTNFa: BioMAP Diversity Plus: BT Assay for Tumor necrosis factor alpha (TNF-alpha) Biomarker Activity (AID 2284230)
Details: primary human B cells with PBMC
Experimental: BSK_BT is a cell-based, multiplexed-readout assay that uses B cell and peripheral blood mononuclear cells, a human vascular primary cell co-culture, with measurements taken at 24 hours after chemical dosing in a microplate: 96-well plate.BSK_BT_xTNFa is an assay component of the BSK_BT assay. It measures secreted TNF-alpha related to regulation of gene expression using LumineX xMAP technology.Data from the assay component BSK_BT_xTNFa was analyzed at the endpoint, BSK_BT_xTNFa, in the positive analysis fitting direction relative to DMSO as the negative control and baseline of activity. Using a type of cytokine quantitation reporter, gain or loss-of-signal activity can be used to understand protein changes. To generalize the intended target to other relatable targets, this assay endpoint is annotated to the 'cytokine' intended target family, where the subfamily is 'inflammatory factor'.
The levels of cell surface (or secreted, indicated by the prefix "s") biomarker endpoints were measured by ELISA. Overt cytotoxicity to cells in confluent adherent cultures (all systems other than the BT system) was assessed by measuring total protein levels using sulforhodamine B (SRB) staining in parallel cultures at the time of biomarker measurements, indicated as SRB endpoints. For proliferation assays for adherent cell types, individual cell types are cultured at sub-confluence and relative cell numbers quantified by SRB staining at time points optimized for each system (48 h: 3C and CASM3C systems; 72 h: BT and HDF3CGF systems; 96 h: SAg system). SRB was performed by staining cells with 0.1% SRB after fixation with 10% TCA and reading wells at 560 nm.Viability and proliferation of PBMC (T cells) was quantified by Alamar Blue reduction for the SAg and BT systems. For PBMC viability (referred to as PBMC Cytotoxicity within the assay endpoint names), cells were plated (75,000/well in a 96-well plate) and then chemical samples added for 1 h before addition of activators, SEB and TSST-1 (20 ng/mL final concentration each). Cells were incubated for 90 h. Then, Alamar Blue (20 uL/well) (Invitrogen, Cat DAL1100) was added for 6 h, and the plates were read with a fluorescence microplate reader at 546/580 nm (excitation/emission). For PBMC proliferation, cells were plated and activated as above but incubated for only 16 h prior to addition of Alamar Blue. Plates were read after 6 h.

Chain of Tumor necrosis factor (Homo sapiens) (P01375 whole entry, looked up): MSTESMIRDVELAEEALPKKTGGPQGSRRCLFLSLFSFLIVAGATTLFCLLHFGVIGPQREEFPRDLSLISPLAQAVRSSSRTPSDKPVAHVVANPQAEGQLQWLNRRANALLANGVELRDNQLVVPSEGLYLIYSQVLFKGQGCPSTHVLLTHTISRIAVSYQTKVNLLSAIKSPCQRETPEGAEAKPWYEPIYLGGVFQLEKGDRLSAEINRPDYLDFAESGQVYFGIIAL

SMILES	outcome	AC50
COP(=O)(O)OC	inactive	–
O=C(O)C=CC(F)(C(F)(F)F)C(F)(F)F	inactive	–
Nc1ccc([N+](=O)[O-])cc1Cl	inactive	–
CCCCOCCOP(=O)(OCCOCCCC)OCCOCCCC	–	0.015 µM (active)
N#Cc1c(-c2ccc(Cl)cc2)[nH]c(C(F)(F)F)c1Br	–	10.8 µM (active)
O=C(O)C(F)(F)OC(F)(F)C(F)(F)OC(F)(F)F	inactive	–
c1ccc2c(c1)sc1ccccc12	inactive	–
C=CC(=O)OCC(F)(F)C(F)F	–	30 µM (active) and 29.8 µM (active)
OCC(F)(F)OC(F)(F)C(F)(F)OC(F)(F)CO	inactive	–
C=CC(=O)OCC(CC)(COC(=O)C=C)COC(=O)C=C	–	2.61 µM (active)
OCC(F)(F)OC(F)(F)C(F)(F)OC(F)(F)C(F)(F)OC(F)(F)F	–	50.4 µM (active) and 30 µM (active)
O=C(O)C(F)(F)OC(F)(F)C(F)(F)OC(F)(F)C(=O)O	inactive	–
CCOP(=S)(S)OCC	inactive	–
CC(C)Nc1ccc(Nc2ccccc2)cc1	–	5 µM (active)
COC(=O)C(F)(F)C(F)(F)OC(F)(C(F)(F)F)C(F)(F)OC(F)=C(F)F (stereo not given)	inactive	–
O=C(O)C(F)(OC(F)(F)C(F)(F)C(F)(F)F)C(F)(F)F (stereo not given)	inactive	6.18 µM (active)
CC(C)(C)c1ccccc1OP(=O)(Oc1ccccc1)Oc1ccccc1	–	36.7 µM (active)
CC(O)C(F)(F)C(F)(F)F (stereo not given)	inactive	–
CCOP(=S)(OCC)SCSc1ccc(Cl)cc1	inactive	–

SMILES	outcome	AC50
Cc1ccc2c(c1N)C(=O)c1ccccc1C2=O	–	20 µM (active)
NC(=O)C(F)(F)C(F)(F)F	inactive	–
FC(F)(F)C(F)(C(F)(F)F)C(F)(F)C(F)(F)CC1CO1 (stereo not given)	inactive	–
CCOP(=S)(NC(C)C)Oc1ccccc1C(=O)OC(C)C (stereo not given)	inactive	–
CCOP(=S)(OCC)SCn1nnc2ccccc2c1=O	inactive	–
O=S(=O)(F)C(F)(F)C(F)(F)C(F)(F)C(F)(F)C(F)(F)C(F)(F)C(F)(F)C(F)(F)F	inactive	–
CCCCC(CC)COC(=O)c1c(Br)c(Br)c(Br)c(Br)c1C(=O)OCC(CC)CCCC (stereo not given)	inactive	–
O=S1(=O)OCC2C(CO1)C1(Cl)C(Cl)=C(Cl)C2(Cl)C1(Cl)Cl (stereo not given)	–	31 µM (active)
O=C(O)C(F)(F)C(F)(F)C(=O)O	inactive	0.222 µM (active)
ClC(Cl)=C(c1ccc(Cl)cc1)c1ccccc1Cl	–	31.1 µM (active)
O=c1ssc(Cl)c1Cl	–	8.17 µM (active)
N#Cc1cc([N+](=O)[O-])ccc1N	inactive	–
Cc1c([N+](=O)[O-])cc2c(c1[N+](=O)[O-])C(C)(C)CC2(C)C	–	29.5 µM (active)
CCOP(=S)(OCC)SCS(=O)(=O)CC	inactive	–
O=P(OCC(Br)CBr)(OCC(Br)CBr)OCC(Br)CBr (stereo not given)	–	33.6 µM (active)
CC(Cl)CN(C)C (stereo not given)	inactive	–
COP(N)(=S)OC	inactive	–
CCCCC(CC)COP(=O)(Oc1ccccc1)Oc1ccccc1 (stereo not given)	–	20 µM (active)
OCC(F)(F)OC(F)(F)C(F)(F)OC(F)(F)C(F)(F)OC(F)(F)CO	inactive	–
